Measurements taken from PubChem BioAssay (Tox21).
“And” between values parts separate entries of the source, which are not always exact repeats. Equal values may be shown once. Records with an inconclusive call do not appear. The source holds several records for some structures; these can differ, active in one and inactive in another. The source made the active and inactive calls. The call rests on the fitted dose curve; in most records, active means well fitted curve in the direction sought with a large enough effect in the repeat runs; inconclusive means weak or mixed curves; inactive means no such curve, though single readings can be large; an effect the other way counts as inactive or inconclusive.

Assay: qHTS RealTime-Glo MT Cell Viability Assay in HepG2 cells - 16 hour (AID 1224885)
Settings: RealTime-Glo luminescence; series mostly up to 76.8 µM; activity change, negative = cytotoxic: at the top concentration
Method in brief: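 HepG2 cells were seeded at 600 cells/well together with NanoLuc luciferase and a cell-permeant prosubstrate, preincubated 5 h at 37 C/5% CO2, then pin-dosed with compounds in DMSO. Nonlytic luminescence from viable cells was read at each time point.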
Further: nearly all actives have a fitted effect of over 50% in size.
On the % scale 0 is the no-effect control and ±100 the full control effect; potency means the concentration at half of the fitted maximal effect.

Compound	activity change, negative = cytotoxic	Potency
Cc1cnccn1	-4.24% (inactive)	
C/C=C/CO	-0.574% (inactive)	
ClC/C=C\CCl	0.0079% (inactive)	
CN1[C@@H]2CC[C@@H]1CC(OC(=O)C(CO)c1ccccc1)C2 (stereo not given in full)	-0.068% [at 35.3 µM] (inactive)	
O=C1OC(=O)c2ccc3c4c(ccc1c24)C(=O)OC3=O	-2.73% (inactive)	
O=S(O)O	2.97% [at 15.8 µM] (inactive)	
C[Si](C)O[Si](C)C	0.939% (inactive)	
O=C1C=CC(=O)N1c1ccccc1		15.5 µM (active)
CN1[C@@H]2CC[C@H]1CC(OC(=O)C(CO)c1ccccc1)C2 (stereo not given in full)		inactive
Clc1ccc(C(c2ccccc2Cl)C(Cl)Cl)cc1 (stereo not given)	-8.28% [at 35.3 µM] (inactive)	
CCCC(O)C(O)CO (stereo not given)	1.23% (inactive)	
CCOC(OCC)C(=O)c1ccccc1	2.93% (inactive)	
CCN(CC)c1cccc(C)c1	-2.21% (inactive)	
O=Nc1ccc(NO)cc1	-0.206% (inactive)	
COC(=O)NCCC[Si](OC)(OC)OC	-5.49% (inactive)	
Cc1c(C(=O)O)cccc1[N+](=O)[O-]	0.0307% (inactive)	
CCC(C)c1ccccc1 (stereo not given)	1.29% (inactive)	
Cc1cccc(C)n1	1.62% (inactive)	

Compound	activity change, negative = cytotoxic	Potency
CCc1cccc(C)c1	-5.32% (inactive)	
O=C(O)Cc1ccc(OCCNC[C@H](O)c2ccccc2)cc1	2.51% [at 35.3 µM] (inactive)	
CCOC(/C=C(\C)CCC=C(C)C)OCC	-3.06% (inactive)	
CN1CN(C)CN(C)C1	-3.78% (inactive)	
C1CC(COCC2CO2)CCC1COCC1CO1 (stereo not given)	-0.194% (inactive)	
O=C1OC(OC(=O)c2cccnc2Nc2cccc(C(F)(F)F)c2)c2ccccc21 (stereo not given)	-4.76% [at 35.3 µM] (inactive)	
CCc1cccc(CC)c1NC(=O)C(=O)O	1.38% (inactive)	
CCCCCCCC/C=C\CCCCCCCC(=O)NCc1ccc(O)c(OC)c1	-10.8% [at 35.3 µM] (inactive)	
CCCCCCCCCCCCCOP(=O)(O)O	2% (inactive)	
OCCC(O)CO (stereo not given)	0.424% (inactive)	
C=CC(=O)OCCN(CC)CC	2.99% (inactive)	
COC(=O)[C@]1(C)CCC[C@@]2(C)[C@H]1CC=C1C=C(C(C)C)CC[C@@H]12	-3.47% (inactive)	
CCC1(c2cnc[nH]2)Cc2ccccc2C1	3.78% [at 35.3 µM] (inactive)	
CC1=C(/C=C/C(C)=C/C=C/C(C)=C/C(=O)Nc2ccc(O)cc2)C(C)(C)CCC1		inactive and 26.8 µM (active)
CC[N+](CC)(CC)Cc1ccccc1	0.643% (inactive)	
CC(C)c1ccccc1N	-0.348% (inactive)	
CCC(=O)OCCc1ccccc1	-3.11% (inactive)	

Assay: qHTS RealTime-Glo MT Cell Viability Assay in HEK293 cells - 24 hour (AID 1224886); on activity change, negative = cytotoxicity: top concentration of the series differs between compounds
Settings: RealTime-Glo luminescence; series mostly up to 76.8 µM; activity change, negative = cytotoxicity: at the top concentration
Method in brief: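 HEK293 cells were seeded at 600 cells/well together with NanoLuc luciferase and cell-permeant prosubstrate, preincubated 5 h at 37 C/5% CO2, then given compound in DMSO by pintool. Luminescence from viable-cell prosubstrate reduction was read repeatedly over 40 h.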

Compound	activity change, negative = cytotoxicity	Potency
Cc1cnccn1	9.03% (inactive)	
C/C=C/CO	8.88% (inactive)	
ClC/C=C\CCl	-19.8% (inactive)	
CN1[C@@H]2CC[C@@H]1CC(OC(=O)C(CO)c1ccccc1)C2 (stereo not given in full)	-3.11% [at 35.3 µM] (inactive)	
O=C1OC(=O)c2ccc3c4c(ccc1c24)C(=O)OC3=O	-3.93% (inactive)	
O=S(O)O	11.2% [at 15.8 µM] (inactive)	
C[Si](C)O[Si](C)C	-10.6% (inactive)	
O=C1C=CC(=O)N1c1ccccc1		12.3 µM (active)
CN1[C@@H]2CC[C@H]1CC(OC(=O)C(CO)c1ccccc1)C2 (stereo not given in full)		inactive
Clc1ccc(C(c2ccccc2Cl)C(Cl)Cl)cc1 (stereo not given)		38.9 µM (active) and inactive
CCCC(O)C(O)CO (stereo not given)	-0.855% (inactive)	
CCOC(OCC)C(=O)c1ccccc1	1.01% (inactive)	
CCN(CC)c1cccc(C)c1	-4.05% (inactive)	
O=Nc1ccc(NO)cc1	23.4% (inactive)	
COC(=O)NCCC[Si](OC)(OC)OC	15.4% (inactive)	
Cc1c(C(=O)O)cccc1[N+](=O)[O-]	-4.47% (inactive)	
CCC(C)c1ccccc1 (stereo not given)	4.44% (inactive)	
Cc1cccc(C)n1	-1.66% (inactive)	

Compound	activity change, negative = cytotoxicity	Potency
CCc1cccc(C)c1	-1.19% (inactive)	
O=C(O)Cc1ccc(OCCNC[C@H](O)c2ccccc2)cc1	1.99% [at 35.3 µM] (inactive)	
CCOC(/C=C(\C)CCC=C(C)C)OCC	4.33% (inactive)	
CN1CN(C)CN(C)C1	-14.6% (inactive)	
C1CC(COCC2CO2)CCC1COCC1CO1 (stereo not given)	-9.07% (inactive)	
O=C1OC(OC(=O)c2cccnc2Nc2cccc(C(F)(F)F)c2)c2ccccc21 (stereo not given)	3.23% [at 35.3 µM] (inactive)	
CCc1cccc(CC)c1NC(=O)C(=O)O	9.5% (inactive)	
CCCCCCCC/C=C\CCCCCCCC(=O)NCc1ccc(O)c(OC)c1		2.39 µM (active)
CCCCCCCCCCCCCOP(=O)(O)O	0.434% (inactive)	
OCCC(O)CO (stereo not given)	12.7% (inactive)	
C=CC(=O)OCCN(CC)CC	1.77% (inactive)	
COC(=O)[C@]1(C)CCC[C@@]2(C)[C@H]1CC=C1C=C(C(C)C)CC[C@@H]12	-2.87% (inactive)	
CCC1(c2cnc[nH]2)Cc2ccccc2C1	-2.29% [at 35.3 µM] (inactive)	
CC1=C(/C=C/C(C)=C/C=C/C(C)=C/C(=O)Nc2ccc(O)cc2)C(C)(C)CCC1		893 nM (active) and 338 nM (active)
CC[N+](CC)(CC)Cc1ccccc1	9.58% (inactive)	
CC(C)c1ccccc1N	-3.14% (inactive)	
CCC(=O)OCCc1ccccc1	10.9% (inactive)	

Assay: qHTS RealTime-Glo MT Cell Viability Assay in HEK293 cells - 8 hour (AID 1224887); on activity change, negative = cytotoxicity: top concentration of the series differs between compounds
Settings: RealTime-Glo luminescence; series mostly up to 76.8 µM; activity change, negative = cytotoxicity: at the top concentration
Method in brief: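 Kinetic, non-lysing viability readout. Seed HEK293 (600/well) with reagent, incubate 5 h at 37 C/5% CO2, pin 23 nL compound in DMSO, incubate at 37 C, read luminescence at 0, 8, 16, 24, 32, 40 h.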

Compound	activity change, negative = cytotoxicity	Potency
Cc1cnccn1	-0.118% (inactive)	
C/C=C/CO	7.56% (inactive)	
ClC/C=C\CCl	8.93% (inactive)	
CN1[C@@H]2CC[C@@H]1CC(OC(=O)C(CO)c1ccccc1)C2 (stereo not given in full)	-10.6% [at 35.3 µM] (inactive)	
O=C1OC(=O)c2ccc3c4c(ccc1c24)C(=O)OC3=O	-9.47% (inactive)	
O=S(O)O	3.5% [at 15.8 µM] (inactive)	
C[Si](C)O[Si](C)C	-3.41% (inactive)	
O=C1C=CC(=O)N1c1ccccc1		43.6 µM (active)
CN1[C@@H]2CC[C@H]1CC(OC(=O)C(CO)c1ccccc1)C2 (stereo not given in full)		inactive
Clc1ccc(C(c2ccccc2Cl)C(Cl)Cl)cc1 (stereo not given)	-24.8% [at 35.3 µM] (inactive)	
CCCC(O)C(O)CO (stereo not given)	3.38% (inactive)	
CCOC(OCC)C(=O)c1ccccc1	0.0855% (inactive)	
CCN(CC)c1cccc(C)c1	-0.874% (inactive)	
O=Nc1ccc(NO)cc1	-1.01% (inactive)	
COC(=O)NCCC[Si](OC)(OC)OC	4.06% (inactive)	
Cc1c(C(=O)O)cccc1[N+](=O)[O-]	2.38% (inactive)	
CCC(C)c1ccccc1 (stereo not given)	2.88% (inactive)	
Cc1cccc(C)n1	4.88% (inactive)	

Compound	activity change, negative = cytotoxicity	Potency
CCc1cccc(C)c1	-1.95% (inactive)	
O=C(O)Cc1ccc(OCCNC[C@H](O)c2ccccc2)cc1	7.25% [at 35.3 µM] (inactive)	
CCOC(/C=C(\C)CCC=C(C)C)OCC	2.2% (inactive)	
CN1CN(C)CN(C)C1	-6.74% (inactive)	
C1CC(COCC2CO2)CCC1COCC1CO1 (stereo not given)	-2.48% (inactive)	
O=C1OC(OC(=O)c2cccnc2Nc2cccc(C(F)(F)F)c2)c2ccccc21 (stereo not given)	-0.195% [at 35.3 µM] (inactive)	
CCc1cccc(CC)c1NC(=O)C(=O)O	5.73% (inactive)	
CCCCCCCC/C=C\CCCCCCCC(=O)NCc1ccc(O)c(OC)c1		1.51 µM (active)
CCCCCCCCCCCCCOP(=O)(O)O	3.81% (inactive)	
OCCC(O)CO (stereo not given)	9.57% (inactive)	
C=CC(=O)OCCN(CC)CC	3.04% (inactive)	
COC(=O)[C@]1(C)CCC[C@@]2(C)[C@H]1CC=C1C=C(C(C)C)CC[C@@H]12	-3.16% (inactive)	
CCC1(c2cnc[nH]2)Cc2ccccc2C1	0.7% [at 35.3 µM] (inactive)	
CC1=C(/C=C/C(C)=C/C=C/C(C)=C/C(=O)Nc2ccc(O)cc2)C(C)(C)CCC1		710 nM (active) and 239 nM (active)
CC[N+](CC)(CC)Cc1ccccc1	8.81% (inactive)	
CC(C)c1ccccc1N	2.89% (inactive)	
CCC(=O)OCCc1ccccc1	2.12% (inactive)	
